High-throughput results (PubChem BioAssay)
p53ts 39C tox: qHTS Screen for Compounds that Selectively Target Cancer Cells with p53 Mutations: Cytotoxicity of p53ts Cells at the Nonpermissive Temperature. AID 902, 2007. Potency, µM (doses to about 46.1 µM), for the others: at the top dose activity change, negative = cell killing, hits mostly cytotoxic. H1299-p53A138V viability at 39C, ATP luminescence, 24 h. actives 1.5% (n = 130,000); further: on the % scale 0 is the no-effect control and ±100 the full control effect; nearly all actives have a fitted effect of over 55% in size
Peg3 imprint: qHTS Assay for Compounds that Induce Erasure of Genomic Imprints; Potency, µM (titrated, usually from 60.7 µM), for the others: top-dose activity change, positive = activation, hits mostly activators; mouse ES Peg3-LacZ reporter, beta-gal luminescence, 40 h; actives 0.02% (n = 110,000)
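Each well holds 300 Peg3LacZ-Neo (maternal) female ES cells incubated 40 h at 37C, 5% CO2. LacZ is measured by BetaGlo luminescence, with AC50 and maximum efficacy derived from dose-response curves.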
Tau filament bind: qHTS Assay for Tau Filament Binding. Microtubule-associated protein tau (Homo sapiens), P10636. recombinant tau filaments, thioflavin S fluorescence, 15 h; filaments grown with octadecylsulfate alongside compound. Potency, µM (top dose mostly 57.1 µM), without a hit: at the top dose activity change, negative = inhibition. actives 2% (n = 71,000);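 further: on the % scale 0 is the no-effect control and ±100 the full control effect; actives lower thioflavin S fluorescence by blocking filaments or displacing dye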
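His-tagged recombinant human tau (exons 2, 3, 10; 1 uM final) fibrillized with 30 uM sodium octadecylsulfate, 15 h at 37 C, in pH 7.4 HEPES buffer with 10 uM thioflavine S and 5 mM DTT. Reduced ThS fluorescence (450/510 nm) marks activity.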
FLuc inh: qHTS Assay for Inhibitors of Firefly Luciferase | Luciferin 4-monooxygenase (Photinus pyralis), P08659 | purified firefly luciferase, luminescence, 8 min | Potency, µM (doses to about 57.1 µM), without a hit: top-dose activity change, negative = inhibition, usual class: inhibitors | actives 2.2% (n = 72,000); further: on the % scale 0 is the no-effect control and ±100 the full control effect; nearly all actives have a fitted effect of over 40% in size
Target sequence (P08659 whole entry, looked up): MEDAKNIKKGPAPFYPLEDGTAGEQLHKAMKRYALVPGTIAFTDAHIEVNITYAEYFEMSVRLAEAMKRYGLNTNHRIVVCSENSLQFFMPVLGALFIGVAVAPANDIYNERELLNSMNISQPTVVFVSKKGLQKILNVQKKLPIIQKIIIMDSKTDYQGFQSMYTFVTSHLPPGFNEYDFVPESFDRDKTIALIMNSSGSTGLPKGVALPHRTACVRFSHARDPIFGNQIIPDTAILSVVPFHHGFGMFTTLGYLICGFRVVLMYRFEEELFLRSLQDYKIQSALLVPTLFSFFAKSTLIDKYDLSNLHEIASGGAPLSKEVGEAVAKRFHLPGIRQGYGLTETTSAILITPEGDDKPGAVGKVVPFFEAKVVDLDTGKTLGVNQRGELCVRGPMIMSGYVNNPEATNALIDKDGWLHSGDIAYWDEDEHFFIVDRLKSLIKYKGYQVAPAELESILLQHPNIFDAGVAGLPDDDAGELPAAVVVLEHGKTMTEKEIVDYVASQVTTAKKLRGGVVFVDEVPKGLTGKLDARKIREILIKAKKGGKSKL
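Inhibition of light generation by firefly luciferase from ATP and luciferin was profiled with concentration-response curves per sample, ATP held at 10 uM within the enzyme's linear range. Plates were read by luminescence after an 8-minute ambient incubation.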
p53ts 32C kill: qHTS Screen for Compounds that Selectively Target Cancer Cells with p53 Mutations: Cytotoxicity of p53ts Cells at the Permissive Temperature; H1299-p53A138V at 32C, ATP luminescence viability, 24 h; Potency, µM (titrated, usually from 46.1 µM), for the others: at the highest dose activity change, negative = cytotoxicity, hits mostly cytotoxic; actives 0.93% (n = 130,000); AID 924, 2007;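 further: 0% = DMSO and -100% = full killing by reference compound; nearly all actives have a fitted effect of over 55% in size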
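ATP-content luminescence (ATPlite) read-out after 24 h compound exposure at 32C in H1299-p53A138V cells (600/well). Tested up to 46 uM. Normalized to DMSO (0%) and 100 uM tamoxifen (100% killing); Hill-fit AC50.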
* hit, by the source's call; i = inactive; ? = inconclusive; / = no result shown; [ ] = another dose, or the depositor's remark. Sampled rows, rich in hits. Any-hit rate of the full collection: about 3.4%. The call rests on the fitted dose curve; in most records, active means well fitted curve in the direction sought with a large enough effect; inconclusive means small, poorly fitted or top-dose-only effect, or another doubt; inactive means no such curve, though single readings can be large; an effect the other way counts as inactive or inconclusive. Potency means the concentration at half of the fitted maximal effect.

SMILES | p53ts 39C tox | Peg3 imprint | Tau filament bind | FLuc inh | p53ts 32C kill
Cc1c(Cc2ccccc2)sc(N)c1C(N)=O | 3% | -1% | 16µM* | -1% | 0%
OC1CN=C2CCCc3c2n(c2ccc(Cl)cc32)C1 (configuration not stated) | -14% | -4% | 7.9µM* | -1% | -2%
Cc1nn(C)cc1CN(C)C(=O)c1cc(-c2ccccc2)nc2ccc(Br)cc12 | ? | -10%[10.9 µM] | / | / | -19%
COc1ccc(Cc2nnc(SCC(=O)Nc3ncc(C)s3)o2)cc1 | 2% | -6% | 7% | 0% | 0%
CN1CCN(C(=O)c2ccc(Cl)c(S(=O)(=O)N3CCCCC3)c2)CC1 | -7% | 2% | -6% | 0% | 1%
CCN(c1ccccc1)C(CNS(=O)(=O)c1ccccc1)c1ccccc1 (configuration not stated) | ? | -12%[10.9 µM] | / | / | 23%
O=C(Nc1ccon1)c1ccc2c(c1)OCO2 | -28% | -66% | -8% | -13% | -25%
CCN(CC)c1ccc2c(Cl)c(Br)c(=O)oc2c1 | ? | / | i | -3% | 13µM*
COc1ccccc1OCC(O)Cn1c(=N)n(Cc2ccccc2)c2ccccc21 (configuration not stated) | -11% | -19% | 85% | 2% | -18%
CCOc1ccccc1NC(=O)Cn1c(=O)n(-c2ccc(C)c(C)c2)c(=O)c2c(C)c(C(=O)N(C)C)sc21 | 13µM* | 25%[10.9 µM] | / | / | -3%
Cc1ccc(-c2cc(C(F)F)n3ncc(C(=O)N4CCN5CCCC5C4)c3n2)cc1 (configuration not stated) | 3% | 23% | 25µM* | 0% | 6%
Cc1ccc(-n2ncc3c(N4CCN(CCO)CC4)ncnc32)cc1Cl | -29% | 4%[10.9 µM] | / | / | -11%
CS(=O)(=O)c1ccc2nc(NC(=O)c3cccs3)sc2c1 | 2.5µM* | -87% | 7% | 1µM* | 2.5µM*
COc1ccc(NC(=O)c2ccc(S(=O)(=O)N(C)C)cc2)cc1OC | -9% | -2% | -10% | -3% | -6%
Nc1nc(Cl)nc2c1ncn2[C@@H]1O[C@@H](COP(=O)(O)OP(=O)(O)OP(=O)(O)O)[C@@H](O)[C@H]1O | ? | / | -10% | 1% | ?
CC(C)(C)C(=O)Nc1ccc(-c2nc3ccccc3s2)cc1 | 0.32µM* | -74%[10.9 µM] | / | / | 0.32µM*
Cc1c(C(=O)Nc2ccccc2Br)oc2ccc(S(=O)(=O)N3CCCCCC3)cc12 | -16% | -6%[10.9 µM] | / | / | -7%
Cc1ccc(C)c(N2CCN(CCCNC(=O)c3ccc4nc(CCc5ccccc5)oc4c3)CC2)c1 | 25µM* | -18%[10.9 µM] | / | / | -27%
CC1(C)OCC(CSC2=C(SCC3COC(C)(C)O3)C(=O)c3ncccc3C2=O)O1 (configuration not stated) | ? | -53% | 16µM* | / | ?
CCc1nnc(NC(=O)c2cccc(OC)c2)s1 | ? | -62% | 6% | -21% | 13µM*
N#CCc1nc(CSc2nc3ccccc3o2)cs1 | -8% | -26% | -21% | -10% | -4%
O=C(COc1ccc(Cl)cc1Cl)NC1CCSC1=O (configuration not stated) | ? | -10% | 6% | 25µM* | -20%
O=C(c1cccc(F)c1)N1CCC2(CC1)CCN(c1ncccn1)CC2 | -8% | / | -4% | 1%[11.4 µM] | -12%
C[C@@H]1CC[C@]2(C(=O)O)CC[C@]3(C)C(=CCC4[C@@]5(C)C[C@@H](O)[C@H](O)[C@@](C)(CO)C5CC[C@]43C)C2[C@H]1C (some centres not stated) | / | 0% | / | / | /
COc1ccc(Cn2c(SCc3ccc(C(=O)NCc4ccc(C)cc4)cc3)nc3cccnc32)cc1 | ? | -17%[10.9 µM] | / | / | -11%
SMILES | p53ts 39C tox | Peg3 imprint | Tau filament bind | FLuc inh | p53ts 32C kill
O=C(Nc1ccc(F)c(F)c1)C(c1ccccc1)N1Cc2ccccc2C1=O (configuration not stated) | / | / | / | / | -7%
CC(C)n1cnc2cc(NCc3nc4ccccc4n3C)ccc21 | ? | -79% | 15% | 13µM* | ?
O=C(c1cccs1)c1ccc(-c2cccs2)s1 | 10µM* | -84% | i | 5µM* | 7.9µM*
N[C@@H](CSC(=O)c1ccccc1)C(=O)O | -3%[9.22 µM] | 0%[10.9 µM] | -3%[11.4 µM] | 2%[11.4 µM] | 3%[9.22 µM]
Cc1cc2nc(-c3ccc(SCC(=O)N4CCOCC4)nc3)[nH]c2cc1C | 7.9µM* | -27% | 19% | 2.5µM* | 6.3µM*
Cc1cc2nc(-c3ccc(SCC(=O)N4CCN(C(=O)c5ccco5)CC4)nc3)[nH]c2cc1C | 5µM* | -42% | 20% | 0.63µM* | 6.3µM*
COc1ccccc1-c1nc(NCc2ccccc2)c2ccccc2n1 | -3% | -21% | 4µM* | 0%[2.29 µM] | -23%
Cc1cccc(N2CCN(c3nc4ccccc4c4nc(-c5ccccc5)nn34)CC2)c1C | 16% | -8%[10.9 µM] | / | / | 5%
CCCCOC(=O)c1cccc(NC(=O)c2cc3ccccc3o2)c1 | 10µM* | -13%[10.9 µM] | / | / | ?
N#C/C(=C\c1ccc(-c2ccc(F)cc2F)o1)c1nc2ccccc2[nH]1 | 6.3µM* | -13%[10.9 µM] | / | / | 16µM*
CCOc1ccc2nc(NC(=O)CSc3nnc(-c4ccncc4)n3CC3CCCO3)sc2c1 (configuration not stated) | -28% | -10% | -15% | 2.5µM* | ?
Cc1cccc(N(C)C(CNS(=O)(=O)c2ccccc2)c2ccccc2)c1 (configuration not stated) | 32µM* | -12%[10.9 µM] | / | / | 23%
CC(C)CO/N=C1/C[C@@H](O)[C@@H](O)[C@@H]2[C@H]3C(=O)N(c4ccc(F)cc4F)C(=O)[C@@H]3CC[C@@H]12 | 4%[9.22 µM] | / | / | 0%[11.4 µM] | 6%[9.22 µM]
COc1ccc(Nc2ccnc3ccccc23)cc1 | 10% | -5% | 7.9µM* | -5% | 2%
COC(=O)c1c(SCC(=O)Nc2ccccc2C(F)(F)F)[nH]c2ccc(Cl)cc2c1=O | -25% | -3%[10.9 µM] | / | / | ?
O=C(CC1(O)C(=O)N(CCc2ccccc2)c2ccc(Br)cc21)c1ccccc1 (configuration not stated) | ? | -14%[10.9 µM] | / | / | -29%
CCc1ccccc1NC(=O)CN1C(=O)CCc2cc(S(=O)(=O)N3CCCCC3)ccc21 | 4% | -8%[10.9 µM] | / | / | -9%
CCOC(=O)c1ccc(NC(=O)c2cnn(-c3ccc(C)cc3C)c2C2CCN(C(=O)OC(C)(C)C)CC2)cc1 | 5% | -2%[10.9 µM] | / | / | 10%
COc1ccccc1NC(=O)c1c(C)cc(C)nc1SCC(=O)c1ccc(Cl)cc1 | -14% | 8%[10.9 µM] | / | / | 3%
Cc1nc(NCc2ccccc2)c2nc(-c3ccccc3)n(CC3CCN(C)CC3)c2n1 | 4% | -9% | 6% | / | 2%
FC(F)(F)c1cc(CO[C@H]2CCCN[C@H]2c2ccccc2)cc(C(F)(F)F)c1 | 13µM* | -31% | ? | -2% | ?
O=C(Nc1ccc2c(c1)OCCO2)c1ccc(NC(=O)C2CCCO2)cc1 (configuration not stated) | ? | -15% | -5% | 13µM* | ?
CC(=O)NC(C)C(=O)OCC(=O)Nc1ccc(Br)cc1 (configuration not stated) | 0% | 4% | 4% | -2% | 11%
CCCN(CCC)C(=O)CSc1c2c(nc3ccc(Cl)cc13)CCCC2 | ? | -15%[10.9 µM] | / | / | 20µM*
